In all, about 1,200 compounds went through this assay and about 480 (40%) were called active. Another 29% or so got no clear call; they are omitted. Some of the results follow. Unmarked numbers belong to inactive results. Calls follow the shape of the dose curve; as a rule, active = well fitted inhibition curve with a large enough effect; inconclusive = small, poorly fitted or top-dose-only effect; inactive = no such curve, though single readings can be large or run the other way.
Experiment: qHTS Assay to Find Inhibitors of Chronic Active B-Cell Receptor Signaling: Hit Validation in Primary Screen; also: nearly all actives have a fitted effect of over 75% in size
Settings: ABC-DLBCL IkB-luc/CBR ratio luminescence, 4 h; series mostly up to 46.1 µM; activity change, negative = inhibition: at the top concentration
Description: Diffuse large B-cell lymphoma (DLBCL) is the most common category of non-Hodgkin lymphoma, with ~20,000 new cases per year in the United States. DLBCL should be regarded as a collection of different neoplasms. Microarray gene expression analysis has defined two principal types of DLBCL, named for their similarity to normal B cell stages or activation states: a germinal center B-cell (GCB) type, and an activated B-cell (ABC) type. In ABC-DLBCL, a constitutive high-level activity of the NF-kappaB family of transcription factors has been observed (1) and NF-kappaB target genes are more highly expressed in ABC primary tumors than in GCB tumors. Functional studies have shown a constitutive high-level activity of the IkappaB (inhibitor of kappa-B) kinase (IKK) complex. […] Further analysis of DLBCL primary tumors for NF-kappaB target gene expression imply that although CARD11 is required for constitutive IKK activity in all ABC-DLBCL lines, mutations in CARD11 may be the root cause of IKK activation only in lines or tumors with such mutations. In other words, CARD11 mutations may explain NF-kappaB activation in only 10% of ABC-DLBCL cases. […] This process has been termed 'chronic active BCR signaling' (CABS). The goal of this screen is to find small-molecule inhibitors of the CABS pathway found in ABC-DLBCL lines using a cell-based assay that measures IkappaBalpa stability, which has already been extensively validated in the OCI-Ly3 line (PubChem AID:445; REF: 4). […] A cell-sensor assay for I-kappa-B-alpha stabilization has been developed. The assay uses green (CBG68) and red (CBR) emitting beetle luciferases [Chroma-GloTM developed by Promega Corp.] where the green luciferase is fused to IkappaBalpha and the red luciferase is present in its native state. Both luciferase genes are stably present in the TMD8 human ABC DLBCL cell line, but their expression is under the control of tetracycline-inducible promoters. Following the addition of doxycycline to induce expression of the luciferases, the green luminescence in control cultures rises only slowly because the CBG fusion partner IkappaBalpha is targeted by IKK activity for rapid degradation. In contrast, green luminescence rises rapidly in the presence of proteasome inhibitors or IKK inhibitors. The rise in red luminescence of CBR is not affected by proteasome or IKK inhibitors, and serves as normalization for cell number and nonspecific effects. Compounds were screened as a concentration-titration series that ranged from 46 uM to 3 nM. NIH Molecular Libraries Probe Production Network [MLPCN] NIH Chemical Genomics Center [NCGC] MLPCN Grant: R03 DA031086 PI Name: Dr. R. Eric Davis
Cells were seeded in 1536-well plates at 5000 cells/4uL in IMDM medium containing 0.5% FBS, w/o phenol red, 1% penicillin/streptomycin. Then, 23 nL of compounds or DMSO were delivered to each well using a pin tool. One uL 20ng/ml doxycycline was then dispensed into white solid 1536-well plates and the plates were incubated at 37C/5% C02 in a cell incubator for 4 hrs. Then 4 uL luminescent substrate mix (in-house prepared: 150 mM Tris-Cl, pH 7.6, 3 mM MgCl2, 1% Triton X-100, 5 mM DTT, 0.2 mM CoA, 0.15 mM ATP, 5 mM D-luciferin, final concentrations) was added to each well. The plate was incubated at r.t. for 10-15 min. The plates were measured on a ViewLux plate reader for green luminescence (540/20 nm filter) and red luminescence (618/8 nm filter). The green and red luminescent signals were corrected for red and green luminescence filter overlap using previously determined filter calibration constants (determined using the procedure outlined in the Promega Technical Manual; REF 4). The %Activity was determined from the ratio of corrected green/red luminescent values. MG132 were used as control. Green luminescent and ratio %Activity was determined by normalizing to the difference in signal between basal cells (0% Activity) and cells incubated with 10 uM of the proteasome inhibitor MG-132 (100% Activity). […]
% is scaled to controls: 0 for no effect and ±100 for the full control effect; potency is read from the fitted curve at half-maximal effect.

| Compound | Potency | activity change, negative = inhibition |
| --- | --- | --- |
| COc1cc2c(c(OC)c1OC)-c1ccc(OC)c(=O)cc1[C@@H](N(C)CC#CCO)CC2 | 0.259 µM (active) | – |
| CCN(CC)c1ccc(/C=N/N=C(N)N)c(O)c1 | 10.3 µM (active) | – |
| COc1cccc(C(=O)Nc2ccc3c(cc2=O)[C@@H](NC(C)=O)CCc2cc(OC)c(OC)c(OC)c2-3)c1 | 23.1 µM (active) | – |
| COc1cccc(/C=N/NC(=O)c2[nH]nc3c2CCc2ccccc2-3)c1O | 20.6 µM (active) | – |
| CCn1c(O)c(N=NC(=S)NCC2CCCO2)c2ccccc21 (stereo not given) | – | 73.4% |
| COc1ccc(Nc2cc(C)nc(-n3nc(C)cc3C)n2)cc1 | 7.31 µM (active) | – |
| CNC(=S)N/N=C1\C(=O)c2cccc3cccc1c23 | 18.4 µM (active) | – |
| Cc1c(/C=N\NC(=O)C2COc3ccccc3O2)c2ccccc2n1C (stereo not given) | 2.59 µM (active) | – |
| Cc1cc(C)cc(NS(=O)(=O)c2ccc(-c3cnc(C4CC4)o3)cc2)c1 | 2.06 µM (active) | – |
| Cc1ccc(C(=O)Nc2nc(C)c(C(=O)Nc3ccc4c(c3)CCC4)s2)cc1 | 4.61 µM (active) | – |
| CCN(CC)c1ccc(NC(=O)c2cc(OC)cc(OC)c2)c(C)c1 | 6.51 µM (active) | – |
| COc1cc2c(cc1OC)-c1cc(Nc3ccccc3C)nc(=O)n1CC2 | – | 55.9% |
| COc1ccccc1-c1nnc2sc(-c3ccc(N(C)C)cc3)nn12 | 1.16 µM (active) | – |
| Cc1onc(-c2ccccc2)c1C(=O)Nc1cc(C(F)(F)F)ccc1N1CCOCC1 | 20.6 µM (active) | – |
| COc1cc2c(c(OC)c1OC)-c1ccc(OC)c(=O)cc1C(NC(C)=O)CC2 (stereo not given) | 0.206 µM (active) | – |
| COc1ccc(/C=N/NC(=O)c2[nH]c3ccc(Br)cc3c2-c2ccccc2)c(C(=O)O)c1OC | – | 11.4% |
| CCOC(=O)C(C)N1C(=O)S/C(=C/c2cc(C)n(-c3ccccn3)c2C)C1=O (stereo not given) | – | -21.2% |
| COc1ccc(Nc2cc3n(c(=O)n2)CCc2cc(OC)c(OC)cc2-3)c(C)c1 | 5.17 µM (active) | – |
| Oc1c(CN2CCN(c3ccccc3)CC2)cc(Br)c2cccnc12 | – | -2.8% |
| COc1cc(C(=O)N/N=C(\C)Cc2ccccc2)cc(OC)c1OC | – | -14% |
| COc1ccc(-c2nn(-c3ccccc3)cc2C(=O)NC(=S)NNC(=O)c2ccncc2)cc1 | – | -10.6% |
| COC(=O)C1C(O)=C(C=Nc2cccc3ccccc23)C(=O)CC1(C)C (stereo not given) | 18.4 µM (active) | – |
| CC1=Nc2cc(C(=O)NCc3ccco3)ccc2Sc2ccc(C)cc21 | 1.84 µM (active) | – |
| O=C(NC(=S)NC1CCSC1=O)c1cccs1 (stereo not given) | – | -12.7% |
| CC(/C=N/NC(=O)c1cc(-c2ccncc2)nc2ccccc12)=C\c1ccco1 | 1.64 µM (active) | – |

| Compound | Potency | activity change, negative = inhibition |
| --- | --- | --- |
| CCOC(=O)C1=C(O)/C(=C/c2ccc(OCC(=O)O)c(OCC)c2)SC1=Nc1ccccc1 | – | -14.4% |
| Cc1ccc(C(=O)c2cc([N+](=O)[O-])ccc2N2CCOCC2)c(C)c1 | 4.61 µM (active) | – |
| CCOC(=O)c1ccc(-c2c(-c3cc(OC)c(OC)c(OC)c3)noc2C)cc1F | 8.2 µM (active) | – |
| O=C(Nc1nc2c(F)cc(F)cc2s1)c1ccccn1 | 13 µM (active) | – |
| CCOC(=O)c1ccc(NC(=O)Nc2ccon2)cc1 | 2.31 µM (active) | – |
| COc1ccc(OC)c(Nc2c3c(nc4ccccc24)CCC3)c1 | 14.6 µM (active) | – |
| CCN(CC)c1ccc2c(cc1=O)[C@@H](NC)CCc1cc(OC)c(OC)c(OC)c1-2 | 5.8 µM (active) | – |
| COc1cc(C(=O)N/N=C/C2CC=CCC2)cc(OC)c1OC (stereo not given) | – | -7.05% |
| COc1ccc(S(=O)(=O)Nc2cc3c(C(C)=O)c(C)oc3c3ccccc23)cc1 | 2.06 µM (active) | – |
| CN1CCN(Cc2cc(COCc3ccccc3)c3cccnc3c2O)CC1 | – | -1.6% |
| O=C1OCC2=C1C(c1ccc(F)cc1)c1cc3c(cc1N2)OCO3 (stereo not given) | 0.116 µM (active) | – |
| Cc1cccc(NS(=O)(=O)c2ccc(-c3cnc(C4CC4)o3)cc2)c1C | 0.92 µM (active) | – |
| CC1CCC2C(=O)N(c3ccc(C(=O)Oc4cccc5cccnc45)cc3)C(=O)C2C1 (stereo not given) | – | -1.42% |
| CC(=O)Nc1ccc(S(=O)(=O)NCC(=O)OC(C)c2ccccc2Cl)cc1 (stereo not given) | – | -9.59% |
| CCOc1ccc(S(=O)(=O)Nc2cc(OC)ccc2OC)cc1 | 4.61 µM (active) | – |
| CC(C)(C)NNC(=S)Nc1cccc(F)c1 | – | -8.63% |
| Cc1ccc(OCCN2C(=O)C(=O)c3cc(C)ccc32)cc1 | 20.6 µM (active) | – |
| O=C(COc1ccccc1-c1ccccc1)NN=C1CCCC1 | – | -6.57% |
| C/C(=N/NC(=O)COc1cc(C)ccc1C(C)C)C(=O)O | – | -2% |
| O=C(Oc1ccc(F)cc1C(=O)/C=C/c1cccs1)c1cccc([N+](=O)[O-])c1 | 1.46 µM (active) | – |
| CCOC(=O)C(C)Oc1cccc2c(=O)n(CC(=O)NCc3ccco3)ccc12 (stereo not given) | 18.4 µM (active) | – |
| CCOc1ccccc1C(=O)N1CCN(c2cccc(Cl)c2)CC1 | 0.517 µM (active) | – |
| C#CCOCCOCCOCCNc1nc(N2CCN(C(=O)[C@H](C(C)C)n3cc(CCO)nn3)CC2)nc(N2CCN(C(=O)[C@H]([C@@H](C)CC)n3cc(CCCN=C(N)N)nn3)CC2)n1 | – | 49.8% |
| Cc1ccc(NC(=O)/C=C/c2ccco2)nc1 | 1.16 µM (active) | – |
| COc1cccc(N2CCN(C(=O)c3ccc(CS(=O)c4ccccc4C)o3)CC2)c1 (stereo not given) | 5.8 µM (active) | – |
